Assay outcomes (PubChem BioAssay)
Rows were chosen to be rich in hits. Some 2.6% of all compounds tested hit in one or more screens of this group.
NOD2 RIPK2 PPI: inhibitors of human NOD2-RIPK2 interaction | CHO BLA complementation NOD2-RIPK2, CCF4 ratio | O43353 | inhibition, % at 4.98 µM | 360,000 compounds, 0.38% hits | AID 624267; in the data active means inhibition above about 21%;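 further: 0% = vehicle only and 100% = reference blocker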
TLR4 MyD88 comp: TLR4-MyD88 interaction inhibition in cells; HeLa CL3-4 TLR4/MyD88 BLA complementation, FRET ratio; inhibition, % at 8.4 µM; O00206+Q99836; 200,000 compounds, 0.18% hits; in the data active means inhibition above about 25%;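 further: 0% = vehicle and 100% = reference inhibitor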
ABHD5-PLIN5 inh: ABHD5-PLIN5 protein interaction inhibition; Q00G26+Q8WTS1; Split G. princeps luciferase complementation, luminescence, 4 h; inhibition, % at 4 µM; 360,000 compounds, 0.78% hits; AID 602281;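 active means inhibition above the mean inhibition across every tested compound plus 3 SD, cut at about 22% in these data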;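 further: 0% = DMSO only wells and the 100% control is not disclosed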
Target sequence (Q00G26 whole entry, looked up): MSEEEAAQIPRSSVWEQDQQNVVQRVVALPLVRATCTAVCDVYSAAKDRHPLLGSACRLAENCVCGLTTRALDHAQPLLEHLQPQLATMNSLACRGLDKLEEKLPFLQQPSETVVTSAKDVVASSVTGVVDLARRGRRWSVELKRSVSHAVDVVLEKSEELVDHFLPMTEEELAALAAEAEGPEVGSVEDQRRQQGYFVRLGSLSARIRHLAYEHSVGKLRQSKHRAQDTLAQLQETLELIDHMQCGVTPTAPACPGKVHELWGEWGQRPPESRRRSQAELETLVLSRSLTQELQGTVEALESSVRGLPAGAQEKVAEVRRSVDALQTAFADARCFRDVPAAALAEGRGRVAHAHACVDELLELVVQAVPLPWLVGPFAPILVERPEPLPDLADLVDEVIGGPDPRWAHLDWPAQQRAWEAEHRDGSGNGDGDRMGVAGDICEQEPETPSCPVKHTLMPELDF
Target sequence (Q8WTS1 whole entry, looked up): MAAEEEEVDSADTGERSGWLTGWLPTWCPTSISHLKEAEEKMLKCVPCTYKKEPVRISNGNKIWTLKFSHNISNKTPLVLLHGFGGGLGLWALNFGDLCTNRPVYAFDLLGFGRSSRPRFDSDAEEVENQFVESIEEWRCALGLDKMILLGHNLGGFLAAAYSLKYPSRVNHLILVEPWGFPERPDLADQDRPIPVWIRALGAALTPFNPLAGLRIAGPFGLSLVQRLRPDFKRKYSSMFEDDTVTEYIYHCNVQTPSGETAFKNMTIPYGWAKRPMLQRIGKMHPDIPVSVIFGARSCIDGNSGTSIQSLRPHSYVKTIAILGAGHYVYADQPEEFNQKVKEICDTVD
TLR9-MyD88 block: inhibitors of human TLR9-MyD88 binding | AID 504734 | CHO BLA complementation TLR9-MyD88, CCF4 FRET ratio | 340,000 compounds, 0.21% hits | inhibition, % at 4.98 µM | Q9NR96+Q99836;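 active means inhibition above the mean over all tested compounds plus 3 SD, cut at about 21% in these data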;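 further: 0% = DMSO only wells and 100% = clavulanate BLA inhibitor control wells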
Exocytosis inh: lytic granule exocytosis inhibition; TALL-104 LAMP-1 surface exposure, flow cytometry; cells stimulated with thapsigargin and PMA; inhibition, % at 10 µM; 360,000 compounds, 0.66% hits; AID 651702;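 active means inhibition above about 55%, limit read from the data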
PRMT1 FP inh: inhibitors of human PRMT1 | recombinant PRMT1, activity-based probe fluorescence polarization | 370,000 compounds, 1.3% hits | inhibition, % at 2.79 µM;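 active means inhibition above about 21% made by adding two undisclosed values, limit read from the data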
PRMT1 inh conf: confirmation of human PRMT1 inhibitors; recombinant His-PRMT1, activity-based probe fluorescence polarization; shares compounds with PRMT1 FP inh; inhibition, % at 2.79 µM; AID 687036; 3,300 compounds, 42% hits;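 active means mean inhibition across replicates above the hit cutoff derived for the earlier primary screen, cut at about 22% in these data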
* hit, by the source's call; · = no result given.

SMILES | NOD2 RIPK2 PPI | TLR4 MyD88 comp | ABHD5-PLIN5 inh | TLR9-MyD88 block | Exocytosis inh | PRMT1 FP inh | PRMT1 inh conf
CCCCCc1nc2c(c(=O)c3ccccc3n2C)c(=O)n1Cc1ccc(OC)cc1 | -5.2 | · | 5.5 | -38.6 | 13.6 | -0.4 | ·
NS(=O)(=O)c1ccc(N/N=C/c2cn(-c3ccccc3)nc2-c2ccccc2)c([N+](=O)[O-])c1 | -1.2 | 13.3 | -2.0 | 4.2 | -4.5 | -2.4 | ·
Nc1cnccc1C(=O)O | -6.4 | 3.1 | -13.9 | -3.2 | 15.9 | 70.9* | 14.3
CCCCc1c(O)nc(SCC(=O)c2ccccc2)n(-c2ccccc2OC)c1=O | -5.7 | · | 1.2 | 12.8 | 1.4 | 40.2* | 14.2
O=C(CCc1ccccc1-c1ccccc1CCNC(=O)c1cccc(F)c1)NCc1ccccc1 | · | · | · | · | · | -1.5 | ·
O=C(O)c1cccc(-n2cccc2/C=C\[N+](=O)[O-])c1 | -3.1 | -18.0 | 8.6 | -3.8 | 4.5 | 36.0* | 5.1
COC(=O)[C@]12C[C@H](CC(=O)N3CCCCC3)C(=O)N(CCc3ccc(OC)c(OC)c3)C1=C[C@H](C(C)(C)C)O[C@@H]2C | · | · | · | · | · | 2.9 | ·
O=C1NC(=O)/C(=C/c2ccco2)N1 | 3.7 | · | 3.8 | -4.8 | -5.0 | 12.3 | ·
COC(=O)c1ccccc1S(=O)(=O)N(Cc1ccco1)Cc1cc2cc(OC)ccc2[nH]c1=O | 6.4 | -3.2 | 17.7 | -0.2 | -1.9 | 29.8* | -1.6
C=C1C(=O)[C@]23C[C@H]1CC[C@H]2[C@]1(C)[C@@H](OC(C)=O)CC[C@@](C)(C(=O)O)[C@H]1C[C@@H]3OC(C)=O | 11.0 | · | 14.5 | · | 4.0 | -0.3 | ·
O=C(CSc1nc2nc(-c3cccs3)cc(C(F)(F)F)c2c(=O)[nH]1)NCc1ccco1 | -2.3 | 1.0 | 1.4 | 0.2 | -0.2 | 30.1* | 12.8
O=C1N[C@@H](Cc2ccccc2)COC(=O)[C@@H](Cc2ccc(F)cc2)CC/C=C/C[C@H]1CC(=O)N(CCO)Cc1ccccc1 | 4.7 | · | -4.2 | -14.2 | -21.1 | -1.1 | ·
CN(C)CCCN1C(=O)c2cccc3c(Br)ccc(c23)C1=O | -0.3 | 18.4 | -1.9 | 1.2 | -0.2 | 38.1* | 9.8
CCN(C(=O)CN1C(=O)S/C(=C\c2cccc(Cl)c2)C1=O)C1CCS(=O)(=O)C1 (stereo not given) | 2.0 | · | 2.6 | 3.7 | 1.6 | 0.9 | ·
Cc1ccc(-n2nnnc2C(Cl)(Cl)c2nnnn2-c2ccc(C)cc2)cc1 | -5.5 | 1.1 | 12.2 | -8.5 | 48.1 | 47.8* | 90.2*
NC1=NC(=O)CC(C(=O)NCCc2ccccc2)S1 (stereo not given) | -2.6 | 7.0 | -5.2 | 4.3 | -9.3 | 29.7* | 3.2
Cc1ccc(-c2cc(-c3ccc4c(c3)OCO4)c(C#N)c(N)n2)o1 | 6.2 | -14.0 | 15.0 | -5.2 | 19.9 | 44.4* | 30.6*
O=C(NCCCCc1ccccc1)c1ccccc1 | 4.8 | -13.3 | 0.0 | 7.9 | 2.1 | -3.5 | ·
COc1ccc2c(c1OC)C(=O)N1c3ccccc3N=C(c3ccc([N+](=O)[O-])cc3)CC21 (stereo not given) | 0.0 | 1.2 | -16.6 | -6.6 | -0.4 | 32.1* | 7.5
Cc1cc(C)c(Cn2cnc(-c3ccc([N+](=O)[O-])cc3)c2)c(C)c1 | 6.1 | -15.8 | 3.5 | 2.8 | -5.0 | 45.9* | -5.8
COc1ccc2c(c1)C(=O)C(=O)N2CC1COc2ccccc2O1 (stereo not given) | 12.0 | · | 18.6 | -0.1 | -7.6 | -0.5 | ·
C/C(=N\Nc1cccc(C(=O)O)c1)c1ccc(Cl)s1 | -1.4 | -0.5 | 1.3 | -4.5 | 1.9 | 42.5* | 10.4
CN(CCC#N)C(=O)COC(=O)c1c2c(nc3ccccc13)/C(=C\c1ccco1)CC2 | 14.2 | · | 4.8 | 5.2 | 1.7 | 31.5* | 20.3
O=C(CSC1=NCCN1)Nc1cccc(C(F)(F)F)c1 | -5.1 | -3.3 | -1.7 | 8.8 | 0.9 | 52.1* | 35.0*
Cc1ccc(N2C(=O)C3C4C=CC(CNC(=S)N5CCN(c6cccc(C)c6)C(C)C5)(O4)C3C2=O)cc1 (stereo not given) | -6.3 | 1.8 | 6.2 | 1.5 | 11.9 | 36.9* | 31.9*
SMILES | NOD2 RIPK2 PPI | TLR4 MyD88 comp | ABHD5-PLIN5 inh | TLR9-MyD88 block | Exocytosis inh | PRMT1 FP inh | PRMT1 inh conf
Nc1c(C(=O)C2CC2)sc2nc(-c3ccccc3)cc(C(F)(F)F)c12 | -0.8 | 7.7 | 1.2 | 15.5 | 0.3 | 5.0 | ·
O=C(C(=O)N1CCC(CNS(=O)(=O)c2cc(C(F)(F)F)cc(C(F)(F)F)c2)CC1)c1cccs1 | · | · | · | · | · | 3.8 | ·
CC(=O)Nc1ccc(S(=O)(=O)/N=C2/NC(=O)/C(=C\c3ccco3)S2)cc1 | -3.2 | -13.5 | 5.5 | -6.0 | -2.4 | 35.2* | 13.1
Cc1cc(NC(=O)CN2CCN(c3ccc(O)cc3)CC2)no1 | -7.7 | -13.9 | -1.2 | -4.0 | -0.4 | 41.7* | 4.0
O=C(Nc1cccc(C(F)(F)F)c1)Nn1cnnc1 | -11.9 | · | -7.4 | -2.9 | -0.3 | -1.6 | ·
CCc1nc2c(OCc3c(C)noc3C)cccn2c1N(C=O)Cc1ccc(OC)cc1 | -10.8 | · | -3.2 | · | -0.1 | -0.3 | ·
CCCCC(=O)Nc1c(O)c2ccccc2[nH]c1=O | 0.1 | -1.8 | -16.1 | 4.7 | -4.1 | 30.5* | -3.4
CCOC(=O)c1c(-c2ccccc2)oc2cc(CN(C)C)c(O)c(CN(C)C)c12 | -1.2 | -5.7 | 10.7 | 10.8 | 21.3 | 26.5* | 3.5
CCN(Cc1ccccc1)S(=O)(=O)CCNC(=O)c1ccccc1 | 8.6 | · | 8.5 | 8.6 | 3.3 | 32.5* | 0.7
CCCCOc1ccc(CN2CCCCC2)cc1 | -10.3 | -6.8 | -6.3 | -8.4 | -2.2 | 0.2 | ·
COc1cc(OC)c(/C=C2\C(=O)Nc3ccccc32)c(OC)c1 | · | · | · | · | · | 1.6 | ·
CCCn1c(SCC(=O)N2CC(=O)Nc3ccccc32)nc2ccccc21 | -10.1 | 4.1 | -3.2 | -2.7 | -5.9 | 37.2* | 24.1*
CC(SC(=S)N(C)Cc1cccs1)C(=O)O (stereo not given) | 4.1 | -4.5 | -4.3 | -1.3 | 1.4 | -1.9 | ·
N#Cc1c(SCC(=O)Nc2ccc(C(F)(F)F)cc2)sc2c(O)cc(=O)[nH]c12 | -4.8 | · | -9.9 | 0.0 | -17.8 | 14.5 | ·
N#Cc1c(N)n(-c2ccc(N)cc2)c2nc3ccccc3nc12 | -11.9 | · | 4.0 | 6.9 | 4.1 | -1.6 | ·
CC(C)n1ncc2c(C(=O)Nc3ccccc3SCC(N)=O)cc(C3CC3)nc21 | -6.8 | · | -2.9 | 2.4 | -0.4 | 79.5* | -2.7
CN1CCCCC(NC(=O)C2CCCCC2)C1=O (stereo not given) | · | · | · | · | · | -5.9 | ·
CCCCCCCCN1C(=O)[C@@H](CC(=O)NCCc2ccccc2OC)C[C@@]2(C(=O)OC)C1=C[C@H](C(C)(C)C)O[C@@H]2C | · | · | · | · | · | 5.7 | ·
Cc1cccc2c1CC(C)(C)N/C2=C\C(N)=O | -3.9 | 4.0 | -3.2 | -12.9 | -5.8 | 45.3* | 44.5*
CC(C)n1c(=S)[nH]c2scc(-c3cccs3)c2c1=O | -10.5 | · | -18.5 | -8.4 | 0.1 | 8.6 | ·
